Measurements reported in PubChem BioAssay AID778 (Sanford-Burnham Center for Chemical Genomics, 2007).
Out of some 96,000 compounds screened, about 20,000 (21%) were called active. The list is a sample of the results. Unmarked numbers belong to inactive results.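 Rule for the calls: active = CYP2C19 inhibition above a set limit at 5 µM in the primary screen (cut at about 50% in these data); inactive = the rest.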

These molecules were tested against Cytochrome P450 2C19 (Homo sapiens) (UniProt P33261) (assay: blockers of cytochrome P450 2C19 activity – biochemical, luminescence, ADME assay, primary screen (AID 778;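 note: plate controls were negative control wells for no effect and 2.5 mM tranylcypromine positive control for full effect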)). Conditions: CYP2C19 Supersomes, luciferin-H EGE luminescence, 30 min; at 5 µM; stronger effect = higher value.
Cytochrome P450 2C19 (Homo sapiens), sequence (P33261 whole entry, looked up): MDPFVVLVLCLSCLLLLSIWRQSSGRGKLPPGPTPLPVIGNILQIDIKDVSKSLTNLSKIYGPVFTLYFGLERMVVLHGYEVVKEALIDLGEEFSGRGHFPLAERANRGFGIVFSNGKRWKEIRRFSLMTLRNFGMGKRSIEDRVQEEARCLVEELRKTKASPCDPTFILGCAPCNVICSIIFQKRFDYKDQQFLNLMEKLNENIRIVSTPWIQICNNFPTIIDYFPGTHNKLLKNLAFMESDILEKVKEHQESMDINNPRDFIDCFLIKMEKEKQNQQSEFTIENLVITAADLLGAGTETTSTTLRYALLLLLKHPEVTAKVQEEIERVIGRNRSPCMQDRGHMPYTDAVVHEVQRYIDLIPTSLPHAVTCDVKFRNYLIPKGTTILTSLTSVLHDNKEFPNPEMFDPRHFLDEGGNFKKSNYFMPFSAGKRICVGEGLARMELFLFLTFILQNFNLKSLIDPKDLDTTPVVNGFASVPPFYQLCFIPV

First: Cc1cc(C(F)(F)F)n2ncc(-c3ccccc3)c2n1
Second: FC(F)(F)c1cccc(Nc2ncnc3ccccc23)c1
The inhibition of the first is lower: 21.2% for the first, 44.1% for the second.

Compared with `C=C1c2cc(CC)ccc2NC(=O)N1c1ccc(C)cc1`, `CCC(C)NC(=O)C1CCC(=O)N1Cc1ccc(C)cc1` (centres undefined) is lower in inhibition: 32.6% for the first, 28.1% for the second.

First: CC1(C)CC(=O)C2=C(C1)NCN(CCCN1CCOCC1)C2
Second: CC(=O)c1ccc(OCCN2CCOCC2)cc1
The inhibition of the first is lower: -0.8% for the first, 2.4% for the second.

Going from `CCCCc1nc(NCCN)c(C#N)c2c1CSC(C)(C)C2` to `CCCCc1c(O)nc2n(c1=O)CCS2`, the inhibition falls from 25.3% to -19.9%.

Compared with `CCNc1nc(SCCOc2ccccc2)nc(N(C)C)n1`, `Cn1c(CO)cnc1SCc1ccccc1` is higher in inhibition: 12.3% for the first, 39.7% for the second.

First: Cc1ccnc(NC(=O)c2ccc(NC(=O)c3ccco3)cc2)c1
Second: O=C(CSc1ccccc1)Nc1ccc(NC(=O)c2ccco2)cc1
The inhibition of the first is lower: 13.1% for the first, 22% for the second.

Compared with `O=C(Nc1ccc(Sc2ccc(Br)cc2)cc1)c1ccco1`, `O=C(/C=C/c1ccco1)Nc1ccc(Oc2ccccc2)cc1` is higher in inhibition: 6.9% for the first, 8.4% for the second.

First: CCOCCOC(=O)C1=C(C)N(C)C(=O)NC1c1ccccc1F (centres undefined)
Second: CCOC(=O)C(CCOc1cccc(CC)c1)C(=O)OCC
The inhibition of the first is higher: 47.5% for the first, 42% for the second.

First: COc1ccc(CCNC(=O)CN2CCC(n3nnc4cc(F)ccc43)CC2)cc1OC
Second: Cc1ccc(CN2C(=O)CCC2C(=O)NCCCN2CCCCC2C)cc1 (centres undefined)
The inhibition of the first is higher: 22.7% for the first, 8.1% for the second.

First: Cc1ccc(C(=O)NNC(=O)OC(C)(C)C)c(Cl)c1
Second: CCc1ccccc1NC(=O)CSc1nnc([C@@H](NC(=O)OC(C)(C)C)C(C)C)o1
The inhibition of the first is higher: 14.6% for the first, 8% for the second.

Going from `CCN1CCN(Cc2nc3c(c(=O)n(C)c(=O)n3C)n2CC(=O)c2ccccc2)CC1` to `CCN1CCN(c2c(Cl)cccc2NC(=O)c2ccc(Br)o2)CC1`, the inhibition rises from 4.3% to 16%.

Compared with `CC1CN(c2cc(=O)n(Cc3ccc(F)cc3)c(=O)[nH]2)CC(C)O1` (centres undefined), `Cc1ccc(NC(=O)N2CCC(C(=O)NCc3ccc(F)cc3)CC2)cc1` is higher in inhibition: -11% for the first, 4.7% for the second.

First: Cc1ccccc1/[N+]([O-])=C/c1ccncc1
Second: Cc1ccccc1OC/C(O)=C(\C#N)c1nc2ccccc2[nH]1
The inhibition of the first is higher: 42.4% for the first, 38.3% for the second.

First: CCOc1cc(/C=C2/N=C(c3ccc(C(C)(C)C)cc3)OC2=O)cc(Cl)c1OS(C)(=O)=O
Second: CCS(=O)(=O)n1nc(-c2ccc(OC)cc2)nc1SC
The inhibition of the first is lower: 14.4% for the first, 46% for the second.

First: COC(=O)c1sccc1-n1cccc1C(=O)C(=O)N1CCCCC1
Second: Cc1ccc(Cn2nnc3c(=O)n(CC(=O)N4CCCCC4)cnc32)cc1
The inhibition of the first is lower: 31.2% for the first, 34% for the second.

Compared with `Cc1cc(C)c(NC(=O)CS(=O)CC(=O)Nc2cccnc2)c(C)c1` (centres undefined), `CCC(=O)Nc1cccc(NC(=O)c2cccnc2)c1` is lower in inhibition: 13.1% for the first, 6.1% for the second.

First: COc1cc(/C=C(/NC(=O)c2ccccc2)C(=O)Nc2cccc(O)c2)c([N+](=O)[O-])cc1OC
Second: COc1cc(OC)cc(C(=O)NC2CCN(C(=O)N3c4ccccc4Sc4ccccc43)CC2)c1
The inhibition of the first is higher: 6.1% for the first, 5.8% for the second.

Compared with `Cc1cc(C(=O)Nc2ccccc2N2CCOCC2)c2ccccc2n1`, `c1ccc(-c2oc3ncnc(N4CCOCC4)c3c2-c2ccccc2)cc1` is lower in inhibition: 29.8% for the first, 9.2% for the second.

First: COc1ccc(C(=O)CSc2n[nH]c(N)n2)cc1
Second: O=C(CSc1nc2ccccc2[nH]1)c1cccs1
The inhibition of the first is lower: 4.5% for the first, 42.5% for the second.

Compared with `COC(=O)Cc1cc(=O)n(-c2nc3ccccc3s2)[nH]1`, `O=c1cc(O)nc(SCc2ccccc2Cl)[nH]1` is lower in inhibition: 13.8% for the first, 1.2% for the second.

Going from `CCCCCN1CC(O)=C(c2nc(-c3ccc(Cl)cc3)cs2)C1=N` to `CN(C(=O)CSc1nc(C2CC2)nc2ccccc12)c1nc(-c2ccccc2)cs1`, the inhibition rises from 7.1% to 12.3%.

First: Cc1ccc(Nc2nc(-c3sc(NC(=O)c4ccccc4)nc3C)cs2)cc1
Second: Cc1nc2ccc(NC(=O)N3CCC(c4ccccc4)C3)cc2nc1C (centres undefined)
The inhibition of the first is lower: 17.1% for the first, 28.5% for the second.

Compared with `CCCC(=O)Nc1ccc(Cl)c(NC(=O)c2ccc(Br)o2)c1`, `Cc1cccc(NC(=O)CSc2nnc(-c3ccco3)o2)c1` is lower in inhibition: 12.5% for the first, -7.9% for the second.

Compared with `O=C(COc1cc(Cl)c(Cl)cc1Cl)NC(=O)NC1CCCC1`, `Cc1nnc(NC(=O)CSc2nc(C3CCCCC3)nc3ccccc23)s1` is higher in inhibition: -6.2% for the first, -1.4% for the second.

First: CCCC(=O)N1CCc2[nH]c3ccccc3c2C1
Second: O=C(O)CCN=C1CCc2ccccc2N1
The inhibition of the first is higher: 25.3% for the first, 0.2% for the second.

First: O=C(Nc1cccc(Cl)c1)OCc1ccccn1
Second: CCc1c(-c2ccccc2)nc(N)c(C#N)c1-c1cccs1
The inhibition of the first is higher: 27.1% for the first, 2.8% for the second.

First: CCOc1cc(N2CCOCC2)c(OCC)cc1NC(=O)COC(=O)[C@H](Cc1c[nH]c2ccccc12)NC(C)=O
Second: COc1cc(C(=S)N2CCOCC2)cc(OC)c1OC(=O)c1cc([N+](=O)[O-])cc([N+](=O)[O-])c1
The inhibition of the first is lower: -4.2% for the first, -1.3% for the second.

Going from `COc1cccc(N2C(=O)CC(N3CCN(S(=O)(=O)c4ccccc4)CC3)C2=O)c1` (centres undefined) to `O=C(Nc1ccc2c(c1)CCC2)c1cccc(S(=O)(=O)N2CCN(c3ccc(F)cc3)CC2)c1`, the inhibition rises from 1.5% to 26%.

First: CN1CCN(c2ccc([N+](=O)[O-])c(Sc3nc4ccccc4[nH]3)c2)CC1
Second: COc1ccc(-n2nnc3c(=O)n(CC(=O)N4CCC(Cc5ccccc5)CC4)cnc32)cc1
The inhibition of the first is higher: 33.8% for the first, 4.8% for the second.

Compared with `C=CCOc1ccc(C2/C(=C(\O)c3c(C)[nH]c(C(=O)OC)c3C)C(=O)C(=O)N2CCN(C)C)cc1` (centres undefined), `CCN(CC)S(=O)(=O)c1ccc2[nH]cc(C(=O)NCCc3ccccc3)c(=O)c2c1` is higher in inhibition: 2.1% for the first, 4.6% for the second.

First: CC(C)C(C)NC(=O)COc1ncnc2ccccc12 (centres undefined)
Second: Cc1nn(-c2ccccc2)c2sc(C(=O)N(Cc3ccco3)C(C)C(=O)NC(C)(C)C)cc12 (centres undefined)
The inhibition of the first is higher: 34.6% for the first, 33.9% for the second.

Going from `O/N=C1\CC2(Cc3nonc31)OCCO2` to `Cn1c(=O)c2c(SCC(=O)N3CCOCC3)nc(C3CC3)nc2n(C)c1=O`, the inhibition rises from -5.4% to 8.8%.

Going from `O=C(Cn1cnc2c(nnn2-c2ccccc2)c1=O)N1CCC(Cc2ccccc2)CC1` to `O=C(CSc1nnc(-c2ccco2)o1)NCC(=O)c1ccccc1`, the inhibition falls from 43.2% to 0.5%.

First: CCC1C(C#N)=C(SC)NC2=C1C(=O)CC(C)(C)C2 (centres undefined)
Second: CCOC(=O)Cc1c(C)nc2c(C#N)c(C)nn2c1C
The inhibition of the first is lower: 12.7% for the first, 12.9% for the second.

Compared with `Cc1ccc(-n2ncc3c2ncn2nc(-c4ccco4)nc32)c(C)c1`, `Cc1cc(C)c2c(n1)nn1c(-n3ccnc3)cc(C)nc21` is lower in inhibition: 4.8% for the first, 4.7% for the second.

First: Cc1ccc(S(=O)(=O)NCC(=O)N(CC(=O)NC(C)(C)C)Cc2cccs2)cc1
Second: O=C(COC(=O)CCC(=O)c1cccs1)NCc1ccco1
The inhibition of the first is lower: -10.5% for the first, 5.2% for the second.

Going from `Cc1cc(C)n2nc(C(=O)NC(C)(C)C)nc2n1` to `C[C@H](NC(=O)OC(C)(C)C)c1nnc(SCC(N)=O)o1`, the inhibition rises from -2.8% to 49.9%.

Compared with `C=CCc1cccc2cc(C(=O)N3CCN(C(=O)OCC)CC3)c(=O)oc12`, `CCN(CC)C(=O)N1CCN(C(=O)c2ccc(C)cn2)CC1` is higher in inhibition: -8% for the first, 4.3% for the second.

First: Cc1cccc(NC(=O)CSc2nc3c(c(=O)[nH]2)CCCC3)c1C
Second: Cc1cccc(NC(=O)CSC(N)=O)c1C
The inhibition of the first is lower: 17.6% for the first, 17.7% for the second.

Compared with `Cc1ccc(C(=O)Nc2nnc(-c3cccs3)s2)cc1C`, `Cc1nnc2sc(-c3ccco3)nn12` is higher in inhibition: -8.8% for the first, -0.9% for the second.

`C=CCSc1nc(Cc2ccc(Cl)cc2)nc2ccccc12` showed an inhibition of 0%.

`O=C(Nc1ccc(Oc2ccccc2)cc1)c1ccco1` was tested, and the inhibition was 59.9% (active).
For `COC(=O)c1ccc(NC(=O)c2ccco2)cc1`, the inhibition was 53.1% (active).
With `Cc1cccc(-n2cnc(C(=O)Nc3cccnc3)c2)n1` the inhibition was 57% (active).
For `c1ccc(Nc2nc(N3CCOCC3)c3ccccc3n2)cc1`, the inhibition was 55.6% (active).
`COc1ccccc1N1CC(O)=C(c2nc3ccccc3s2)C1=N` was tested, and the inhibition was 50.8% (active).
For `COc1cc(OC)c(NC(=O)c2ccc(Br)o2)cc1Cl`, the inhibition was 79.4% (active).
For `FC(F)(F)c1cccc(NC(=S)Nc2cccc(Cl)c2)c1`, the inhibition was 74.9% (active).
For `Cc1ccccc1-n1nc(C)c2cc(C(=O)NC3CC3)sc21`, the inhibition was 61.4% (active).
For `O=C(Nc1ccc(Br)cc1)C1CCC(=O)N1Cc1ccccc1Cl` (centres undefined), the inhibition was 96.4% (active).
`Cc1ccc(NC(=O)N2CCC(c3nc4c(nnn4Cc4c(F)cccc4Cl)c(=O)[nH]3)CC2)cc1` was tested, and the inhibition was 95.1% (active).
`COc1ccc(Cn2nnc3c(=O)[nH]c(C4CCN(C(=O)c5ccccc5Cl)CC4)nc32)cc1` was tested, and the inhibition was 57.2% (active).
`CCS(=O)(=O)n1nc(-c2ccccc2)nc1SCc1ccccc1` was tested, and the inhibition was 90.1% (active).
In the case of `COC(=O)CSc1nc(C2CC2)nc2ccccc12`, the inhibition is reported as 63.2% (active).
`Cc1cccc(NC(=O)CSc2nnc(CCCCCNC(=O)OC(C)(C)C)o2)c1C` was tested, and the inhibition was 63.7% (active).
With `C[C@H](NC(=O)OC(C)(C)C)c1nnc(SCC(=O)Nc2ccc(Br)cc2)o1` the inhibition was 62.5% (active).
For `CCc1ccccc1NC(=O)CSc1nnc([C@@H](NC(=O)OC(C)(C)C)C(C)CC)o1` (some centres undefined), the inhibition was 59.4% (active).
For `C=CCSc1nc2ccccc2[nH]1`, the inhibition was 66% (active).
In the case of `COc1ccccc1CSc1nc2ccccc2[nH]1`, the inhibition is reported as 51.7% (active).
